# This is a sample that favours compounds with a hit; in the whole collection about 15% have one here.
# 12-LOX inh – blocks human arachidonate 12S-lipoxygenase | P18054 | purified 12hLO, xylenol orange hydroperoxide absorbance | Potency, µM (series often up to 108 µM), actives largely listed as inhibitors | actives 1.1% (n = 580,000)
# Target sequence (P18054 whole entry, looked up): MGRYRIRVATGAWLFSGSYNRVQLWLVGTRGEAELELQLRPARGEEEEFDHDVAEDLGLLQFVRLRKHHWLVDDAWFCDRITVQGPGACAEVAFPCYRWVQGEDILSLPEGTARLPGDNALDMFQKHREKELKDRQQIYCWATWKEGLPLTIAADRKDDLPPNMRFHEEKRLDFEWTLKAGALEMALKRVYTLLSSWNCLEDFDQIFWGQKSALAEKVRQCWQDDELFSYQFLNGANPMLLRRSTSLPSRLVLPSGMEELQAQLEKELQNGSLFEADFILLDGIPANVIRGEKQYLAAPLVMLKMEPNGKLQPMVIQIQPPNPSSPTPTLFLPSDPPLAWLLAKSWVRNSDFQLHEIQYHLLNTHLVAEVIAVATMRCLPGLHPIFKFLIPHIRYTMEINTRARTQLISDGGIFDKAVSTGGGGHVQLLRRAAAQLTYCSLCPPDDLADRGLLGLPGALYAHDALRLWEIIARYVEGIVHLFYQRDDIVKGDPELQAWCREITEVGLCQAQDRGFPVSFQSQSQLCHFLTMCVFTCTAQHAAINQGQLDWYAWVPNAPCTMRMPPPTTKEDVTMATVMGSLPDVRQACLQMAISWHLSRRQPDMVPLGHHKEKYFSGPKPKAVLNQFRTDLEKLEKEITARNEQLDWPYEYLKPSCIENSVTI
#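 Purified human 12hLO at 150 nM in 25 mM Hepes, 0.01% Triton X-100, pH 7.0, preincubated 15 min at room temperature with compound. Reaction started with 40 uM arachidonic acid, 30 min at room temperature. Hydroperoxide measured by Fe-xylenol orange, 573/405 nm absorbance ratio.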
# RORgamma inh – ROR gamma (mouse) transcription inhibition; AID 2551; actives 5.4% (n = 310,000); P51450; Potency, µM (doses to about 53.6 µM), actives largely listed as inhibitors; Drosophila S2 Gal4-RORgamma UAS-luciferase reporter, 20 h; also: nearly all actives have a fitted effect of over 60% in size
#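 Read-out: Photinus luciferase luminescence; inhibitors lower reporter signal. Insect Schneider cells with Gal4-ROR gamma fusion under metallothionein promoter, UAS reporter; 700 uM final copper sulfate induction, 20 hr, ambient temperature.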
# DT40 TDP1 CPT – DT40-hTDP1 cell growth loss with CPT; actives 12% (n = 420,000); AID 686979; Potency, µM (series often up to 46.2 µM), most hits filed as inhibitors; chicken DT40 Tdp1-/-;hTDP1 cells + 20 nM CPT, ATP luminescence, 48 h; also: nearly all actives have a fitted effect of over 55% in size
#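 Chicken DT40 Tdp1-/- cells complemented with human TDP1, 400 cells/well, exposed to compounds plus 20 nM camptothecin for at least 48 h at 37 C; viability read as ATP content by CellTiter-Glo luminescence.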
# Gal4-VP16 FLuc – inhibits Gal4-VP16 luciferase reporter, ROR gamma counter-screen; Drosophila S2 Gal4-VP16 UAS-luciferase, luminescence, 20 h; Potency, µM (highest dose often 53.6 µM), hits mostly inhibitors; actives 3.5% (n = 310,000); AID 2546;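 also: Gal4-VP16 expression switched on by copper sulfate through the metallothionein promoter; nearly all actives have a fitted effect of over 50% in size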
# ELG1 DNA repair – ELG1-dependent DNA repair inhibition | Potency, µM (titrated, usually from 46.1 µM), actives largely listed as inhibitors | AID 504467 | HEK293T ELG1-luciferase reporter, luminescence, 16 h; DNA damage induced by 5-fluorouridine | actives 2.3% (n = 330,000); also: nearly all actives have a fitted effect of over 55% in size
#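 Reporter activity after DNA damage by 5-fluorouridine is monitored. Compound-treated cells incubate 16 hr at 37 °C, then ONE-Glo is added for 30 min before luminescence reading.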
# TDP1 cell noCPT – qHTS for Inhibitors of human tyrosyl-DNA phosphodiesterase 1 (TDP1): qHTS in cells in absence of CPT; actives 15% (n = 420,000); Potency, µM (titrated, usually from 46.2 µM), hits mostly inhibitors; DT40 Tdp1-/- hTDP1 cells, no CPT, ATP luminescence, 48 h; AID 686978, 2013; also: nearly all actives have a fitted effect of over 55% in size
#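 No-CPT arm: Tdp1-/-;hTDP1 DT40 cells (400/well) plus compounds, incubated ≥48 hr at 37 °C. Readout CellTiter-Glo luminescence.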
# Hits are given with their value; . = inactive; ? = inconclusive; / = no result shown; ! = not confirmed by another sample; [ ] = remark or other dose. Calls follow the shape of the dose curve; as a rule, active = well fitted curve in the direction sought with a large enough effect; inconclusive = small, poorly fitted or top-dose-only effect, or another doubt; inactive = no such curve, though single readings can be large; an effect the other way counts as inactive or inconclusive.
SMILES,12-LOX inh,RORgamma inh,DT40 TDP1 CPT,Gal4-VP16 FLuc,ELG1 DNA repair,TDP1 cell noCPT
Nc1cccc(N)c1,/,.,/,.,/,/
CC(C)Cc1ccc(CN2CCCC(NC(=O)c3cnc4ccccn4c3=O)C2)cc1 (configuration not stated),.,/,23µM,/,/,23µM
Cc1oc(C(O)c2ccccc2)nc1C(=O)Nc1ccc2c(c1)CNC2=O (configuration not stated),.,/,/,/,/,/
O=C(CSc1nc2c([nH]c3ccccc32)c(=O)n1-c1ccccc1F)Nc1ccccc1C(F)(F)F,.,/,16.4µM,/,/,20.6µM
COc1cc(Cl)cc(C=O)c1OCC(=O)O,.,.,.,.,.,.
O=C1OCCC1Sc1nnc(-c2ccc(Cl)cc2Cl)o1 (configuration not stated),.,7.94µM,.,?,.,.
Cc1cccn2c(=O)c(/C=C3\SC(=S)NC3=O)c(NCCCN3CCOCC3)nc12,.,.,?,.,.,23.1µM
Cc1ccc(S(=O)(=O)N2C[C@@H]3[C@H]4CC[C@H](C4)[C@@H]3[C@@H](C)[C@H]2c2ccn(Cc3ccccc3)c2)cc1,?,/,29µM,/,.,.
N#Cc1cccc(-c2ccnc(N[C@H]3CO[C@H]4[C@@H]3OC[C@@H]4NC(=O)c3ccccc3)n2)c1,.,/,/,/,/,/
COc1ccc(NC(=O)CN2CCc3cc(OC)c(OC)cc3C2c2ccccc2)cc1 (configuration not stated),.,/,/,/,/,/
COc1ccccc1NC(=O)c1cc2ccc3cccnc3c2[nH]1,.,/,3.66µM,/,/,25.9µM
COCC(C)NC(=O)c1cc(S(=O)(=O)N2CCCCC2)ccc1N1CCOCC1 (configuration not stated),.,.,.,.,.,.
N#CC(Cc1cccnc1)C(=O)Nc1ccccc1Br (configuration not stated),.,/,/,/,/,/
CCNc1nc(ON=C(C)C)nc(N(C)C)n1,.,14µM,?,.,.,?
CC(C)C(=O)Nc1ccc(N2CCN(C(=O)c3cccs3)CC2)cc1,.,.,.,.,.,?
COC(=O)Cn1cc(C(=O)c2ccco2)c2ccccc21,.,.,.,.,.,.
CC1(C)CC2(CC(c3cccs3)c3cc(Cl)c(O)cc3O2)NC(=S)N1 (configuration not stated),?,?,8.2µM,?,.,7.3µM
CCOC(=O)c1cc(-c2ccco2)nc2c1c(C)nn2-c1cccc(Cl)c1,14µM!,.,.,.,.,?
NC(=O)[C@@H]1[C@@H]2C(=O)N(c3ccc(F)cc3)C(=O)[C@@H]2[C@H]2C=Cc3ccccc3N21,.,.,?,.,.,?
Cc1cccc(S(=O)(=O)Nc2nc3ccccc3nc2NCc2ccccc2Cl)c1,.,/,/,/,/,/
CCOc1ccc(Nc2c3c(nc4ncnn24)CC(C)CC3)cc1 (configuration not stated),.,.,?,.,.,?
CC1=NS(=O)(=O)N(Cc2ccccc2)C=C1C(=O)OCc1nc(-c2ccccc2Cl)no1,.,/,/,/,/,/
O=C(Nc1ccc(F)cc1)c1cnc(N2CCCCC2)c2ccccc12,.,/,/,/,/,/
CCOc1ccc(-c2nnc(SCc3nnc(-c4ccccc4)o3)n2-c2ccccc2F)cc1,.,.,16µM,.,?,23µM
CC(=O)NC(C)(c1ccccc1)c1nc(-c2ccc(N(C)C)cc2)cs1 (configuration not stated),?,/,16µM,/,/,23µM
SMILES,12-LOX inh,RORgamma inh,DT40 TDP1 CPT,Gal4-VP16 FLuc,ELG1 DNA repair,TDP1 cell noCPT
CC(=O)c1c(C)oc2c1cc(NS(=O)(=O)c1ccc(Cl)c(C)c1)c1ccccc12,.,/,?,/,/,?
O=C(NCc1ccccc1Cl)c1ccccc1NC(=O)c1nsc2ccccc12,.,/,?,/,/,16.4µM
COc1ccc(C(=O)CC#N)c(OC)c1,.,/,/,/,/,/
COCCn1cnnc1SC(C)c1ccccc1Cl (configuration not stated),.,/,/,/,/,/
Cc1cc(C)n(-c2nnc(Nc3ccc(C)c(Cl)c3)c3ccccc23)n1,.,/,?,/,/,8.2µM
C[C@H]1[C@@H](NS(=O)(=O)c2cccs2)CC[C@@]23CCCN2C(=O)CCC[C@@H]13,.,/,/,/,/,/
O=C(Cn1ncc2ccccc2c1=O)Nc1ccc(F)c(F)c1F,.,/,/,/,/,/
O=C(CCCCCn1c(=S)[nH]c2ccc(N3CCOCC3)cc2c1=O)NCc1ccccc1,.,.,.,?,.,?
CCCc1ccc(C(=O)O/N=C(\N)c2ccccn2)cc1,.,13µM,?,11µM,?,.
CCc1ccccc1NC(=O)COC(=O)c1c(C)nsc1NC,?,/,7.31µM,/,.,2.91µM
COc1ccc(OC)c(NC(=O)C(=O)c2cn(CC(=O)N3CCCC3)c3ccccc23)c1,.,.,?,.,12µM,?
CCCn1c(-n2nc(C)cc2C)nc2c1c(=O)n(CC(=O)OC)c(=O)n2C,.,/,/,/,/,/
O=[N+]([O-])c1cc(/C=N/O)ccc1N1CCCC1,.,.,.,.,.,.
Clc1ccccc1/C=C/C=N/Nc1nc(N2CCOCC2)nc(N2CCOCC2)n1,.,.,23µM,.,?,23µM
Cn1cc(SCC(=O)N2CCN(c3ccccc3)CC2)c2ccccc21,.,.,20.6µM,.,.,?
COC/C=C/C1=CC2=CC(=O)C(C)(OC(=O)c3cnc4ccccc4n3)C(=O)C2=CN1Cc1ccccc1 (configuration not stated),?,.,?,.,?,16µM
CN(Cc1ccccc1)C(=O)CSc1nc2c(c(C(F)(F)F)n1)CCc1ccccc1-2,?,/,29µM,/,/,?
COc1ccc2c(Cl)c(C(=O)N/N=C/c3ccc4c(c3)OCO4)sc2c1,.,1.12µM,?,.,.,?
Fc1ccc(CSc2ccc3nnc(-c4cccnc4)n3n2)cc1,.,.,16µM,.,.,16µM
Cc1ccc(COC(=O)c2cc(S(=O)(=O)N3CCCCC3)ccc2N2CCOCC2)cc1,.,/,?,/,?,26µM
Cc1ccc(Oc2nnc(-c3cccs3)c3ccccc23)cc1C,.,.,18.4µM,?,.,?
CC(C(=O)Nc1nc(-c2ccc(F)c(F)c2)cs1)N1C(=O)C2CC=CCC2C1=O (configuration not stated),.,/,?,/,?,23.1µM
CCOC(=O)c1c(C)[nH]c(/C(C)=N/NC(=O)c2cccnc2)c1C,.,/,.,/,/,?
